A number with no mark means an inactive call. The rule behind the calls is not given here.
assay: PLAP enzyme activity inhibition – biochemical, colorimetric, counter-screen, dose response (AID 779); conditions: colorimetric OD read-out

SMILES | IC50 [µM]
c1ccc(-c2cn3nc(-c4ccccc4)c(-c4ccccc4)nc3n2)cc1 | > 50
CS(=O)(=O)N(CC(=O)Nc1cccc(Cl)c1)c1ccccc1Cl | > 50
Nc1ccc(Br)c2c1C(=O)c1ccccc1C2=O | > 50
N#CC(c1nc2ccccc2nc1N1CCCC1)S(=O)(=O)c1cccs1 (configuration not stated) | > 50
C/C(=C\C(=O)c1ccccc1)NNc1nc2ccccc2s1 | > 50
CCn1c(SCc2nc(-c3ccccc3)no2)nnc1-c1cccs1 | > 50
Oc1ccc(-c2cn3c(n2)SCC3)cc1O | > 50
CCn1c(COc2ccccc2C)nnc1SCC(=O)Nc1cc(C)on1 | > 50
COc1ccc(N2Cc3cccc(C(=O)O)c3C2=O)cc1 | > 50
C=CCOC(=O)c1cc(-c2ccc(/C=C3\C(=O)NC(=O)C(C#N)=C3C)o2)ccc1Cl | > 50
Cc1c(NC(=S)N/N=C/c2cccc(O)c2)c(=O)n(-c2ccccc2)n1C | > 50
Cc1ccc(CNC(=O)CN2CCC(C(N)=O)CC2)cc1 | > 50
Cc1ccc2cc(/C=C3\N=C(c4ccccc4)OC3=O)c(N3CCOCC3)nc2c1 | > 50
COc1ccc2oc(/C=C/N(C)C)c(C(=O)c3ccc(Cl)cc3)c2c1 | > 50
Cc1ccc(S(=O)(=O)/C(C#N)=C/c2c(N3CCOCC3)nc3ccccn3c2=O)cc1 | > 50
Cc1occc1-c1nnc(SCC(=O)Nc2ccccc2-c2ccccc2)n1C | > 50

SMILES | IC50 [µM]
CCSC1=N/C(=C\c2ccc(-c3ccccc3[N+](=O)[O-])o2)C(=O)S1 | > 50
Cn1c(=O)[nH]c(=O)c2c1nc1n2CCN1Cc1ccccc1 | > 50
CCN(CC)CCCN(Cc1cc2cc3c(cc2[nH]c1=O)OCCO3)C(=O)Nc1ccccc1 | > 50
O=S(=O)(c1ccc2nc(-c3ccco3)c(-c3ccco3)nc2c1)N1CCOCC1 | > 50
CCOC(=O)C1=C(C)N=c2s/c(=C/c3ccco3)c(=O)n2C1c1cccc(OC)c1 (configuration not stated) | > 50
COC(=O)Sc1nnc(-c2ccc(Br)cc2)o1 | > 50
CSc1nc(NCCOCCO)c2sc3nc(-c4ccco4)c4c(c3c2n1)CCC4 | > 50
CCC(C)N1C(=O)/C(=C/c2c(NCCCOC(C)C)nc3c(C)cccn3c2=O)SC1=S (configuration not stated) | > 50
O=C(c1ccc2c(=O)n(Cc3ccc4c(c3)OCO4)c(=S)[nH]c2c1)N1CCCCC1 | > 50
COc1ccc(C(c2nnnn2Cc2cccs2)N2CCN(c3ccccc3F)CC2)cc1 (configuration not stated) | > 50
CCOc1ccc(S(=O)(=O)N(CC(=O)N/N=C/c2ccc(-c3ccc([N+](=O)[O-])cc3)o2)c2ccccc2)cc1 | > 50
Oc1c(C=C2N=c3ccccc3=N2)sc(=S)n1-c1ccc(F)cc1 | > 50
CC(C)C1Cc2c(C#N)c(N)sc(=S)c2CO1 (configuration not stated) | > 50
CCCCN1C(=O)/C(=C/C=C2\N(C)c3ccccc3C2(C)C)SC1=S | > 50
Cc1ccsc1/C=C/C1=Cc2c(sc(NC(=O)CSc3n[nH]c(N)n3)c2C#N)C(C)(C)C1 | > 50
Cn1cc([N+](=O)[O-])c(C(=O)Nc2ccc3c(c2)OCCO3)n1 | > 50
